Our source for the startle values is the supplement of paper PMC9950053.

The structures appear in SMILES notation. Structures can show the parent of a compound that is named as a salt.

The assay has as its system Danio rerio larvae (5 dpf). As to the kind of experiment: startle (activity period 16 minus period 15, 20-s interval sound) minus DMSO control (percentage points); higher = stronger startle response than DMSO larvae. The note with it: 10 µM; exposure time: 3 h pre-incubation + 3 h imaging. Here is the method: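 Wild-type 5 dpf zebrafish larvae (n=48 per drug, 96-well plates, 28.5 °C) were exposed to Tocris FDA-approved library compounds at 10 µM (0.1% DMSO) for 3 h before and 3 h during imaging. Images were taken every 6 s during visual (moving coloured lines) and acoustic stimuli, and larvae were tracked with the DeepLabCut-based Z-LaP Tracker. Each behavioural measure is the treated-group mean minus the DMSO vehicle control mean (n=844), in percentage points. This mapping covers compounds with 4-character plate codes.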
Turning to `CN(C)CCC[C@@]1(c2ccc(F)cc2)OCc2cc(C#N)ccc21` [Escitalopram oxalate], the startle was -7.28.
With `OC(CNCC(O)C1CCc2cc(F)ccc2O1)C1CCc2cc(F)ccc2O1` (stereo not given) [Nebivolol hydrochloride], the startle was -4.81.
For `CCOc1nc2cccc(C(=O)O)c2n1Cc1ccc(-c2ccccc2-c2nnn[nH]2)cc1` [Candesartan], the startle amounted to 11.2.
With `CCc1ccc(CCOc2ccc(CC3SC(=O)NC3=O)cc2)nc1` (stereo not given) [Pioglitazone hydrochloride] the figure was -4.69; with `Clc1ccc(COC(Cn2ccnc2)c2ccc(Cl)cc2Cl)c(Cl)c1` (stereo not given) [Miconazole nitrate], 5.64.
With `CCN(Cc1ccncc1)C(=O)C(CO)c1ccccc1` (stereo not given) [Tropicamide] the figure was -6.79; with `O=C(O)CCCc1ccccc1` [Sodium 4-Phenylbutyrate], -5.61.
With `N#Cc1ccc(C(c2ccc(C#N)cc2)n2cncn2)cc1` [Letrozole] the figure was 6.54.
On to `CN1CC[C@@H](NC(=O)Nc2ccc(C#N)cc2)C[C@@H]1c1nc2ccccc2[nH]1`, for which the startle was -4.15.
Take `CC(C)c1nc(CN(C)C(=O)N[C@H](C(=O)N[C@@H](Cc2ccccc2)C[C@H](O)[C@H](Cc2ccccc2)NC(=O)OCc2cncs2)C(C)C)cs1` [Ritonavir]: the startle stood at 1.44.
On to `CCOC(=O)c1ncn2c1CN(C)C(=O)c1cc(F)ccc1-2` [Flumazenil], for which the startle is -0.637.
For `Nc1cc(N2CCCCC2)nc(N)[n+]1[O-]` [Minoxidil], the startle is -1.64.
For `Cc1nnc(C(C)C)n1C1C[C@H]2CC[C@@H](C1)N2CC[C@H](NC(=O)C1CCC(F)(F)CC1)c1ccccc1` (stereo in doubt) [Maraviroc], the startle was -4.84.
In the case of `CCOC(=O)[C@H](CCc1ccccc1)N[C@@H](C)C(=O)N1[C@H](C(=O)O)C[C@@H]2CCC[C@@H]21` [Ramipril], the startle is -0.503.
With `COc1ccc(C[C@@H](C)NC[C@H](O)c2ccc(O)c(NC=O)c2)cc1` [Arformoterol tartrate], the startle was -8.08.
The value for `Cn1cnc([N+](=O)[O-])c1Sc1ncnc2[nH]cnc12` [Azathioprine] was -0.818.
For the compound `NS(=O)(=O)c1cc(C(=O)O)c(NCc2ccco2)cc1Cl` [Furosemide], the startle was -3.94.
With `Cc1ccccc1C(=O)Nc1ccc(C(=O)N2CCCC(O)c3cc(Cl)ccc32)c(C)c1` (stereo not given) [Tolvaptan] the figure was 4.33; with `COc1cc2ncnc(Nc3ccc(F)c(Cl)c3)c2cc1OCCCN1CCOCC1` [Iressa], -1.42.
With `CC(CCc1ccc(O)cc1)NCCc1ccc(O)c(O)c1` (stereo not given) [Dobutamine hydrochloride] the figure was -0.893.
On to `OCCN(CCO)c1nc(N2CCCCC2)c2nc(N(CCO)CCO)nc(N3CCCCC3)c2n1` [Dipyridamole], for which the startle was found to be 7.7.
Consider `Nc1ccn([C@@H]2O[C@H](CO)[C@@H](O)C2(F)F)c(=O)n1` [Gemcitabine hydrochloride], for which the startle came to 2.17.
On to `COC(=O)C1=C(C)NC(C)=C(C(=O)OC(C)C)C1c1cccc2nonc12` (stereo not given) [Isradipine], for which the startle was -8.8.
With `CC#C[C@]1(O)CC[C@H]2[C@@H]3CCC4=CC(=O)CCC4=C3[C@@H](c3ccc(N(C)C)cc3)C[C@@]21C` [Mifepristone] the figure was 0.533; with `Cc1ccc(NC(=O)c2ccc(CN3CCN(C)CC3)cc2)cc1Nc1nccc(-c2cccnc2)n1` [Imatinib mesylate], 5.71.
`CCCc1nc2c(C)cc(-c3nc4ccccc4n3C)cc2n1Cc1ccc(-c2ccccc2C(=O)O)cc1` [Telmisartan]: the startle was 2.86.
For `COc1ccc(-c2ccc3cc(C(=O)O)ccc3c2)cc1C12CC3CC(CC(C3)C1)C2` [Adapalene], the startle was -0.788.
As to `CC(C)(C#N)c1cc(Cn2cncn2)cc(C(C)(C)C#N)c1` [Anastrozole], the startle is -0.0231.
For the compound `COc1ccc([C@@H]2Sc3ccccc3N(CCN(C)C)C(=O)[C@@H]2OC(C)=O)cc1` [Diltiazem hydrochloride], the startle stood at 1.21.
Take `CC(C)[C@H]1CC[C@H](C(=O)N[C@H](Cc2ccccc2)C(=O)O)CC1` [Nateglinide]: the startle came out at 3.17.
In the case of `CCCCc1nc(Cl)c(CO)n1Cc1ccc(-c2ccccc2-c2nnn[nH]2)cc1` [Losartan potassium], the startle is -0.225.
The value for `CN1CC(=O)N2[C@H](c3ccc4c(c3)OCO4)c3[nH]c4ccccc4c3C[C@@H]2C1=O` [Tadalafil] was 8.43; that for `CCOc1cc(CC(=O)N[C@@H](CC(C)C)c2ccccc2N2CCCCC2)ccc1C(=O)O` [Repaglinide] was -4.11; that for `C[C@H](Cc1cc2c(c(C(N)=O)c1)N(CCCO)CC2)NCCOc1ccccc1OCC(F)(F)F` [Silodosin] was 2.61.
With `CN1CCN(CCCN2c3ccccc3Sc3ccc(Cl)cc32)CC1` [Prochlorperazine dimaleate] the figure was -8.12; with `CCCCCOC(=O)Nc1nc(=O)n([C@@H]2O[C@H](C)[C@@H](O)[C@H]2O)cc1F` [Capecitabine], 1.06.
In the case of `Cc1ccc(N(CC2=NCCN2)c2cccc(O)c2)cc1` [Phentolamine Mesylate], the startle was -2.8.
Turning to `Nc1nc2[nH]cc(CCc3ccc(C(=O)N[C@@H](CCC(=O)O)C(=O)O)cc3)c2c(=O)[nH]1` [Pemetrexed], the startle was -5.08.
The value for `NC(=O)N1c2ccccc2C=Cc2ccccc21` [Carbamazepine] was 3.47.
With `CCCN(CCc1cccs1)[C@H]1CCc2c(O)cccc2C1` [Rotigotine hydrochloride] the figure was -5.79.
